The record followed here is PubChem BioAssay.

Experiment [1] can be described thus: polyglutamine-triggered caspase-3 activation inhibitors, cell-based (AID 1583). To be noted: polyglutamine-induced caspase-3 activation, cell assay; stronger effect = higher value;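 tested at 10 µM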.
A short description of experiment [2]: suppressors of polyQ aggregation in yeast, 75Q-TubU reporter (AID 1593). The note with it: Yeast 75Q polyglutamine aggregation reporter.
A short description of experiment [3]: rescue of polyQ-huntingtin neuronal dysfunction in worms, whole organism, C. elegans mechanosensory neurons, N-terminal huntingtin (AID 1599). To be noted: touch response, stronger effect = higher value.
Experiment [4] in a line: inhibitors of mitochondrial cytochrome c release, biochemical, purified mitochondria (AID 1603).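 Further: mouse liver mitochondria challenged with calcium chloride; signal normalized to the plate average as 100%.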 To be noted: stronger effect = lower value.
Experiment [5] in a line: inhibitors of polyQ protein aggregation (AID 1604). To be noted: polyglutamine-induced protein aggregation inhibition assay; stronger effect = higher value; tested at 2.5 µM.
Experiment [6] in a line: enhancers of glutamate uptake in motor neurons, MN-1 cell line (AID 1612).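 Further: tested at 1 µM final; 0% = mean of DMSO vehicle wells on each plate; positive means more glutamate uptake than control and negative means less.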 The note with it: MN-1 motor neuron cells, stronger effect = higher value.
The nature of experiment [7]: reducers of polyQ inclusions in PC12 cells, cell-based, NGF-treated PC12, GFPQ80 (AID 1614).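 Further: lower means fewer inclusions and 0 means no inclusions at all.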 To be noted: PC12 NGF-treated GFP-polyQ80 inclusion reduction.
Experiment [8] is described as follows: suppressors of polyglutamine aggregation in yeast, 75Q-TubH (AID 1616). To be noted: S. cerevisiae 75Q-TubH polyglutamine aggregation suppression; stronger effect = higher value.
The nature of experiment [9]: liver-stage malaria parasite growth inhibition, primary screen, cell-based, HepG2, luciferase luminescence, HepG2 viability (AID 624349).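 Further: 100% = mean of DMSO negative control wells on the same plate.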 The note with it: P. berghei liver stage in HepG2, luciferase luminescence, concentration not given here; parasite load remaining: stronger effect = lower value; viability: measured here: HepG2 viability without parasites.
Experiment [10] in a line: differential killing of epithelial or mesenchymal cells, primary screen, imaging, PC-3E GFP, TEM4-18 mCherry, co-culture (AID 1345086;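 active means compounds killing one labelled cell type while sparing the other, by normalised counts and ratio limits, not self-fluorescent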;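 on all read-outs here: cells exposed to compound for 72 h before imaging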;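 on red/green cell ratio (normalised): normalised mesenchymal count divided by normalised epithelial count so high means epithelial killing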). The note with it: imaging cell counts, at 1 µM; for red/green cell ratio (normalised): actives lie on both sides, counts scaled to control wells, 1 = unselective.
Experiment [11] can be described thus: sensitizers of A549 cells to miR-34 induction, primary screen, imaging, A549 dox-inducible miR-34, nuclei and caspase counts (AID 1347080;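 active means compounds whose cell count with miR-34 switched on is under 0.7 times the count with it off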). To be noted: A549 miR-34 inducible, Hoechst nuclei count, 48 h.
[12] abbreviates: measured here: epithelial PC-3E GFP cell survival.
The mark [13] stands for this setting: measured here: mesenchymal TEM4-18 mCherry cell survival.
Setting [14] is: stronger effect = lower value, cell number ratio, induced over uninduced.
Setting [15] is: measured here: relative caspase fold change +Dox/-Dox.
Where [16] appears, read: measured here: total cells with miR-34 induction, stronger effect = lower value.
Setting [17] is: measured here: total cells without miR-34 induction.

“And” between values parts separate entries of the source, which are not always exact repeats. Identical values can stand only once. For part of these data: Results with a measured potency or affinity are listed apart. The source made the active and inactive calls. Unless noted, no stated cut-off is given here; in the data, active means parasite load remaining mostly below about 12% (no sharp cut-off); inactive means mostly above about 10%.

Turning to `CCC(=O)OCC(=O)C1(OC(=O)CC)C(C)CC2C3CCC4=CC(=O)C=CC4(C)C3(Cl)C(O)CC21C` (configuration not stated), in [1], the inhibition is -26%. The molecule also yielded a score in experiment [2] of 0.15. In [3], this molecule had a rescue above control of -4.19. In experiment [4], the cytochrome c release ratio was found to be 1.11. In addition, the inhibition of aggregation in experiment [5] is 41.7%. For the same molecule, in experiment [6], the glutamate uptake change turned out to be 23.7%. Moreover, the inclusion score in [7] turned out to be 2. This molecule showed an aggregation suppression score in experiment [8] of 1.25. In addition, in [9], the parasite load remaining is 142% (inactive) and 79.4% (inactive). In addition, the viability in experiment [9] is 78.6% and 97.5%. Further, the red/green cell ratio (normalised) in [10] was 1.47 (inactive). Besides, the normalised cell number in experiment [10] (setting [12]) is 0.88; in experiment [10] (setting [13]) it was 1.29. Also, the values for the fold change in experiment [11] (setting [14]) and in experiment [11] (setting [15]) were 0.749 (inactive) and 1.52, respectively. The cell count in [11] (setting [16]) was found to be 6530; in experiment [11] (setting [17]) it was 8720.
On to `C=C1CC[C@H](O)C/C1=C/C=C1\CCC[C@]2(C)C([C@H](C)/C=C/[C@H](C)C(C)C)CC[C@@H]12` (some centres not stated), for which, in experiment [1], the inhibition was found to be 1.02%. For the same molecule, in [2], the score was determined as 0.91. For the same molecule, the rescue above control in [3] turned out to be 1.1. The cytochrome c release ratio in [4] stood at 1.43. In experiment [5], this molecule registered an inhibition of aggregation of 63.2%. The glutamate uptake change in experiment [6] amounted to 0.71%. In addition, the inclusion score in experiment [7] was 3. The molecule also came in with an aggregation suppression score in experiment [8] of 0.441. Moreover, the parasite load remaining in [9] was 81.3% (inactive) and 44.7% (inactive). For the same molecule, in experiment [9], the viability was 73.5% and 101%. Also, the red/green cell ratio (normalised) in experiment [10] was 1.11 (inactive). The normalised cell number in experiment [10] (setting [12]) amounted to 1.28; in experiment [10] (setting [13]), 1.42. The fold change was 0.922 (inactive) in [11] (setting [14]) and 2.88 in experiment [11] (setting [15]). In addition, the cell count came out at 11200 in [11] (setting [16]) and 12200 in experiment [11] (setting [17]).
For the molecule `C[C@@H]1CC2C3C[C@H](F)C4=CC(=O)C=C[C@]4(C)[C@@]3(F)[C@@H](O)C[C@]2(C)[C@@]1(O)C(=O)CO` (some centres not stated), in experiment [1], the inhibition turned out to be 14.1%. Also, the score in experiment [2] amounted to 1.53. The molecule further came in with a rescue above control in [3] of 11.3. For the same molecule, in [4], the cytochrome c release ratio stood at 1.19. For the same molecule, the inhibition of aggregation in experiment [5] turned out to be 57.7%. Further, the glutamate uptake change in [6] came to 16.9%. The molecule also came in with an inclusion score in experiment [7] of 2. The same molecule had an aggregation suppression score in experiment [8] of 0.927. Also, in [9], the parasite load remaining is 21.3% (inactive). Further, the viability in [9] worked out at 92.2%. Besides, the red/green cell ratio (normalised) in experiment [10] is 1.15 (inactive). The normalised cell number in [10] (setting [12]) turned out to be 1.15; in experiment [10] (setting [13]) it was 1.33. In addition, the fold change in [11] (setting [14]) was 0.92 (inactive); in experiment [11] (setting [15]), 1.86. Further, the cell count in [11] (setting [16]) worked out at 7830; in experiment [11] (setting [17]) it was 8520.
For `CC1(C)O[C@@H]2CC3C4C[C@H](F)C5=CC(=O)CC[C@]5(C)C4[C@@H](O)C[C@]3(C)[C@]2(C(=O)CO)O1` (some centres not stated), the inhibition in experiment [1] came out at 6.64%. In experiment [2], this molecule returned a score of 1.49. In [3], the rescue above control came to 7.14. In [4], the cytochrome c release ratio came out at 1.08. This molecule also came in with an inhibition of aggregation in experiment [5] of 66.7%. The glutamate uptake change in experiment [6] was determined as 17%. Further, the inclusion score in [7] amounted to 2.5. In addition, the aggregation suppression score in experiment [8] is 0.898. Also, the parasite load remaining in experiment [9] was 151% (inactive) and 47.9% (inactive). Besides, the viability in [9] is 68.8% and 102%. For the same molecule, the red/green cell ratio (normalised) in experiment [10] is 1.21 (inactive). The normalised cell number was 1.17 in experiment [10] (setting [12]) and 1.42 in experiment [10] (setting [13]). The fold change was 0.854 (inactive) in experiment [11] (setting [14]) and 2.6 in [11] (setting [15]). In addition, the values for the cell count in [11] (setting [16]) and in experiment [11] (setting [17]) were 7720 and 9050, respectively.
With `CC(=O)O[C@H]1C[C@@]2(C)[C@@H](C[C@@H](O)C3[C@]2(C)CC[C@H]2[C@H](C)[C@H](O)CC[C@]32C)/C1=C(/CCC=C(C)C)C(=O)O` (some centres not stated), in experiment [1], the inhibition was 8.99%. In [2], this molecule had a score of 1.55. This molecule returned a rescue above control in [3] of -0.35. In addition, the cytochrome c release ratio in [4] is 1.24. This molecule registered an inhibition of aggregation in experiment [5] of 12.1%. In addition, in experiment [6], the glutamate uptake change amounted to 11.6%. For the same molecule, the inclusion score in experiment [7] came out at 2. Moreover, the aggregation suppression score in [8] worked out at 1.1. For the same molecule, the parasite load remaining in experiment [9] is 99.6% (inactive) and 102% (inactive). Moreover, the viability in experiment [9] was 71.9% and 91.9%. Besides, the red/green cell ratio (normalised) in experiment [10] was 1.29 (inactive). The values for the normalised cell number in experiment [10] (setting [12]) and in experiment [10] (setting [13]) were 1.06 and 1.36, respectively. Besides, the fold change in [11] (setting [14]) is 0.927 (inactive); in [11] (setting [15]), 1.7. The cell count in experiment [11] (setting [16]) was found to be 11800; in experiment [11] (setting [17]) it was 12700.
Regarding `CCOC(=O)OC(C)OC(=O)C1N2C(=O)C(NC(=O)[C@H](N)c3ccccc3)C2SC1(C)C` (some centres not stated), the inhibition in experiment [1] stood at 5.61%. The molecule also showed a score in experiment [2] of 1.5. The same molecule yielded a rescue above control in experiment [3] of -4.3. Further, the cytochrome c release ratio in [4] was found to be 0.96. The molecule also displayed an inhibition of aggregation in [5] of 70.4%. Besides, the glutamate uptake change in experiment [6] is -13.3%. Further, in [7], the inclusion score worked out at 2. For the same molecule, the aggregation suppression score in [8] is 1.07. Moreover, in experiment [9], the parasite load remaining is 43.5% (inactive). Also, the viability in [9] came to 104%. In experiment [10], the red/green cell ratio (normalised) was 1.19 (inactive). The normalised cell number stood at 1.07 in experiment [10] (setting [12]) and 1.27 in experiment [10] (setting [13]). For the same molecule, the fold change is 0.906 (inactive) in experiment [11] (setting [14]) and 2.54 in experiment [11] (setting [15]). Besides, the cell count in experiment [11] (setting [16]) amounted to 11600; in experiment [11] (setting [17]) it was 12800.

As a reminder, the inhibition is the relative decrease from the control value, in per cent. For orientation: viability means a read-out of living cells in per cent, often relative to untreated cells.
